Measured values reported in the supplement of paper PMC10515830.
Where a name gives a salt, the structure may show the parent alone.

Assays:
Details in all cases: 10 µM; exposure time 6 h
[1] = test system: Danio rerio larvae (5 dpf); test: difference in excitability vs DMSO (percentage points); higher = more excitable than DMSO
In short: (§1)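 Library compounds were tested at 10 µM final in 100 µL egg water on wild-type 5 dpf zebrafish larvae in 96-well plates for 6 h, with 48 larvae per compound. After 3 h, plates at 28.5 ℃ were imaged every 6 s during a 3-h run of moving lines and 100 ms, 400Hz tones. Behaviours were quantified by Z-LaP Tracker and reported as the compound mean less the vehicle control mean, in percentage points.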

[2] = test system: Danio rerio larvae (5 dpf); test: difference in startle response vs DMSO (percentage points); higher = stronger startle than DMSO
In short: as §1

[3] = test system: Danio rerio larvae (5 dpf); test: difference in activity during first hour vs DMSO (percentage points); higher = more activity than DMSO
In short: as §1

[4] = test system: Danio rerio larvae (5 dpf); test: difference in habituation to acoustic stimuli vs DMSO (percentage points); higher = more habituation than DMSO
In short: as §1

[5] = test system: Danio rerio larvae (5 dpf); test: difference in combined optomotor response to red, green and blue moving lines vs DMSO (percentage points); higher = stronger optomotor response than DMSO
In short: as §1

Row | SMILES | difference in excitability [1] | difference in startle response [2] | difference in activity during first hour [3] | difference in habituation to acoustic stimuli [4] | difference [5]
1 | CCCCCCCC(=O)N[C@H](CN1CCCC1)[C@H](O)c1ccc2c(c1)OCCO2 [Eliglustat (hemitartrate)] | 10.1 | -3.5 | 7.49 | 7.96 | 7.51
2 | Nc1ccc(S(N)(=O)=O)cc1 [Sulfanilamide] | 11.8 | -3.25 | 6.97 | -1.65 | 3.13
3 | CC(=O)O[C@]1(C(C)=O)CC[C@H]2[C@@H]3C[C@H](C)C4=CC(=O)CC[C@]4(C)[C@H]3CC[C@@]21C [Medroxyprogesterone 17-acetate] | 9.28 | -1.88 | -1.67 | -11.4 | -9.37
4 | COc1ccc(C[C@@H](C)NC[C@H](O)c2ccc(O)c(NC=O)c2)cc1 [Arformoterol (tartrate)] | 10.3 | -8.57 | 39 | -7.89 | -2.14
5 | COc1cc(C(=O)NCc2ccc(OCCN(C)C)cc2)cc(OC)c1OC [Trimethobenzamide (hydrochloride)] | -3.22 | 1.06 | -0.789 | 2.91 | -5.61
6 | CO[C@H]1O[C@@H]2O[C@@]3(C)CC[C@H]4[C@H](C)CC[C@@H]([C@H]1C)[C@@]24OO3 [Artemether] | 17.2 | 3.03 | -1.53 | 3.23 | 7.61
7 | CCCCCCCCCCCCCCCC(=O)OC/C=C(C)/C=C/C=C(C)/C=C/C1=C(C)CCCC1(C)C [Retinyl Palmitate] | 6.81 | 5.22 | 3.08 | 2.4 | -4.44
8 | Clc1ccc2nsnc2c1NC1=NCCN1 [Tizanidine (hydrochloride)] | 1.85 | 4.3 | -8.71 | 1.04 | -0.822
9 | COC(=O)N[C@H](C(=O)N[C@@H](Cc1ccccc1)[C@@H](O)CN(Cc1ccc(-c2ccccn2)cc1)NC(=O)[C@@H](NC(=O)OC)C(C)(C)C)C(C)(C)C [Atazanavir] | -0.672 | -1.55 | -1.56 | -0.953 | 2.7
10 | NCCCCCC(=O)O [6-Aminocaproic Acid] | 8.15 | -0.142 | 5.22 | 0.269 | 3.43
11 | CC[C@H](C)C[C@H](C)CCCCCCCCC(=O)N[C@H]1C[C@@H](O)[C@@H](NCCN)NC(=O)[C@@H]2[C@@H](O)CCN2C(=O)[C@H]([C@H](O)CCN)NC(=O)[C@H]([C@H](O)[C@@H](O)c2ccc(O)cc2)NC(=O)[C@@H]2C[C@@H](O)CN2C(=O)[C@H]([C@@H](C)O)NC1=O [Caspofungin (acetate)] | 12.4 | -1.41 | -14 | -0.0911 | -8.06
12 | CNC(=O)c1ccccc1Sc1ccc2c(/C=C/c3ccccn3)n[nH]c2c1 [Axitinib] | 4.07 | 1.36 | -1.06 | -0.505 | 6.84
13 | Nc1cccc2c1CN(C1CCC(=O)NC1=O)C2=O (stereo not given) [Lenalidomide] | -0.5 | 7.32 | 0.485 | -0.169 | 5.58
14 | CN1CC2c3ccccc3Oc3ccc(Cl)cc3C2C1 (racemic) [(±)-Asenapine] | 15.8 | -0.436 | 46.3 | -12.3 | -1.19
15 | CCN(CC)CCOc1ccc(C(=C(Cl)c2ccccc2)c2ccccc2)cc1 [Clomiphene (citrate)] | -9.14 | 5.47 | -4.03 | -5.11 | -16.4
16 | CC(=O)O[C@H]1CC[C@@]2(C)C(=CC[C@@H]3[C@@H]2CC[C@]2(C)C(c4cccnc4)=CC[C@@H]32)C1 [Abiraterone Acetate] | 9.1 | -1.78 | -2.76 | -1.15 | 2.44
17 | Cc1cccc(C)c1OCC(C)N (stereo not given) [Mexiletine (hydrochloride)] | 9.5 | 1.48 | -2.5 | -10.3 | 1.04
18 | O=C(NC[C@H]1CN(c2ccc(N3CCOCC3=O)cc2)C(=O)O1)c1ccc(Cl)s1 [Rivaroxaban] | -1.52 | -3.86 | -2.47 | -4.56 | 1.67
19 | COc1ccc([C@@H]2Sc3ccccc3N(CCN(C)C)C(=O)[C@@H]2OC(C)=O)cc1 [Diltiazem (hydrochloride)] | 8.73 | -1.93 | 11.2 | -8.44 | 1.27
20 | CN1CCN2c3ncccc3Cc3ccccc3C2C1 (stereo not given) [Mirtazapine] | -3.43 | 3.21 | 17.5 | -1.46 | -7.5
21 | CCN(CCO)CCCC(C)Nc1ccnc2cc(Cl)ccc12 (stereo not given) [Hydroxychloroquine (sulfate)] | 10.2 | 0.589 | -2.91 | 4.81 | -3.68
22 | Cn1cnc2c(F)c(Nc3ccc(Br)cc3F)c(C(=O)NOCCO)cc21 [Binimetinib] | -0.212 | -0.502 | 15.3 | -0.78 | 7.07
23 | CN(C)[C@@H]1C(O)=C(C(N)=O)C(=O)[C@@]2(O)C(O)=C3C(=O)c4c(O)ccc(Cl)c4[C@@H](O)[C@H]3C[C@@H]12 [Demeclocycline (hydrochloride)] | 12.9 | -2.29 | 4.59 | 7.81 | 2.94

Row | SMILES | difference in excitability [1] | difference in startle response [2] | difference in activity during first hour [3] | difference in habituation to acoustic stimuli [4] | difference [5]
24 | CO/N=C(\C(=O)N[C@@H]1C(=O)N2C(C(=O)O)=C(COC(N)=O)CS[C@H]12)c1ccco1 [Cefuroxime (sodium salt)] | 21.1 | 5.54 | -6.92 | 2.43 | 10.9
25 | CC(=O)NC[C@H]1CN(c2ccc(N3CCOCC3)c(F)c2)C(=O)O1 [Linezolid] | -5.19 | 5.59 | -0.74 | 3.24 | 0.137
26 | OC(Cn1cncn1)(Cn1cncn1)c1ccc(F)cc1F [Fluconazole] | -1.01 | -5.1 | -3.04 | -5.58 | 3.09
27 | CC(C)[N+](C)(CCOC(=O)C1c2ccccc2Oc2ccccc21)C(C)C [Propantheline (bromide)] | 4.4 | 5.21 | 4.15 | 4.81 | 5.08
28 | CC(=O)O[C@H]1C(=O)[C@@]2(C)[C@H]([C@H](OC(=O)c3ccccc3)[C@]3(O)C[C@H](OC(=O)[C@H](O)[C@@H](NC(=O)c4ccccc4)c4ccccc4)C(C)=C1C3(C)C)[C@]1(OC(C)=O)CO[C@@H]1C[C@@H]2O [Paclitaxel] | -11.7 | -1.74 | -4.46 | 3.51 | -2.9
29 | COc1cc(Nc2c(C#N)cnc3cc(OCCCN4CCN(C)CC4)c(OC)cc23)c(Cl)cc1Cl [Bosutinib] | 10.4 | 1.86 | -11.7 | -5.15 | 2.77
30 | Clc1ccc(C(Cn2ccnc2)OCc2csc3c(Cl)cccc23)c(Cl)c1 (stereo not given) [Sertaconazole (nitrate)] | 4.31 | -8.13 | -18.2 | -10 | -11.3
31 | CCCCC[C@H](O)/C=C/[C@H]1[C@H](O)CC(=O)[C@@H]1CCCCCCC(=O)O [Prostaglandin E1] | 15.5 | -3.01 | -8.7 | -1.03 | 0.226
32 | COc1ccc(S(=O)(=O)Nc2ccccc2CN(C)C/C=C/c2ccc(Cl)cc2)cc1 [KN-92 (hydrochloride)] | 7.68 | -0.787 | -17.8 | -4.48 | -1.81
33 | CCC(=O)O[C@]1(C(=O)CCl)[C@@H](C)C[C@H]2[C@@H]3CCC4=CC(=O)C=C[C@]4(C)[C@@]3(F)[C@@H](O)C[C@@]21C [Clobetasol Propionate] | 2.04 | -8.98 | 19.3 | 0.438 | 4.92
34 | CCCCCOc1ccc(-c2ccc(-c3ccc(C(=O)N[C@H]4C[C@@H](O)[C@@H](O)NC(=O)[C@@H]5[C@@H](O)[C@@H](C)CN5C(=O)[C@H]([C@@H](C)O)NC(=O)[C@H]([C@H](O)[C@@H](O)c5ccc(O)cc5)NC(=O)[C@@H]5C[C@@H](O)CN5C(=O)[C@H]([C@@H](C)O)NC4=O)cc3)cc2)cc1 [Anidulafungin] | 9.87 | -9.61 | -17.6 | -10.4 | -18.1
35 | CN1C(=O)OC(C)(C)C1=O [Trimethadione] | 6.43 | 11.1 | -6 | 3.86 | -0.0394
36 | CCC(=O)O[C@]1(C(=O)CCl)[C@@H](C)C[C@H]2[C@@H]3C[C@H](F)C4=CC(=O)C=C[C@]4(C)[C@@]3(F)[C@@H](O)C[C@@]21C [Halobetasol Propionate] | 12.1 | 1.54 | 3.96 | -4.09 | 3.99
37 | O=C1CN(/N=C/c2ccc(-c3ccc([N+](=O)[O-])cc3)o2)C(=O)N1 [Dantrolene (sodium salt)] | 9.39 | 1.23 | -7.55 | 0.0919 | 0.433
38 | CC(c1cc2ccccc2s1)N(O)C(N)=O (stereo not given) [Zileuton] | 3.87 | -0.493 | -3.58 | -0.832 | 6
39 | COC(=O)[C@H]1[C@H]2C[C@@H]3c4[nH]c5cc(OC)ccc5c4CCN3C[C@H]2C[C@@H](OC(=O)c2cc(OC)c(OC)c(OC)c2)[C@@H]1OC [Reserpine] | 24.6 | -7.69 | 9.27 | -7.61 | -10.4
40 | CCCN1CCCC[C@H]1C(=O)Nc1c(C)cccc1C [(-)-Ropivacaine (hydrochloride hydrate)] | -4.41 | -2.15 | 7.62 | -1.06 | 1.37
41 | CC1(C)O[C@@H]2C[C@H]3[C@@H]4CCC5=CC(=O)C=C[C@]5(C)[C@@]4(F)[C@@H](O)C[C@]3(C)[C@]2(C(=O)CO)O1 [Triamcinolone acetonide] | -3.81 | -2.41 | 12.6 | 3.46 | 7.94
42 | CN(C)[C@@H]1C(O)=C(C(N)=O)C(=O)[C@@]2(O)C(O)=C3C(=O)c4c(O)cccc4[C@@](C)(O)[C@H]3C[C@@H]12 [Tetracycline (hydrochloride)] | 5.28 | 1.04 | 2.06 | -0.0493 | -5.79
43 | CN(C)CCC=C1c2ccccc2CCc2ccccc21 [Amitriptyline (hydrochloride)] | 2.65 | 5.98 | -3.87 | -14.7 | -8.17
44 | C#C[C@]1(O)CC[C@H]2[C@@H]3CCc4cc(OC)ccc4[C@H]3CC[C@@]21C [Mestranol] | 23 | -9.55 | -22.7 | 1.6 | -16.5
45 | O=C(O)P(=O)(O)O [Foscarnet (sodium salt)] | -6.03 | 6.15 | 20.9 | -1.07 | 4.77
46 | CC[C@@H]([C@H](C)O)n1ncn(-c2ccc(N3CCN(c4ccc(OC[C@@H]5CO[C@@](Cn6cncn6)(c6ccc(F)cc6F)C5)cc4)CC3)cc2)c1=O [Posaconazole] | 9.26 | -3.5 | 4.34 | -1.56 | 5.63
